The values below come from PubChem BioAssay AID720504 (National Center for Advancing Translational Sciences (NCATS), 2013).

The campaign covered roughly 360,000 compounds. About 10,000 (2.8%) were called active. About 4% were inconclusive and are not listed. The sample as a whole holds a higher share of actives than the screen did. A number with no mark means an inactive call. Calls follow the shape of the dose curve; as a rule, active = well fitted inhibition curve with a large enough effect; inconclusive = small, poorly fitted or top-dose-only effect; inactive = flat fitted curve, though single readings scatter.
% is scaled to controls: 0 for no effect and ±100 for the full control effect; potency is read from the fitted curve at half-maximal effect.

For this assay, the target named is Serine/threonine-protein kinase PLK1 (Homo sapiens) (UniProt P53350). The experiment in a line: qHTS for Inhibitors of PLK1-PDB (polo-like kinase 1 - polo-box domain): Primary Screen. Also: nearly all actives have a fitted effect of over 65% in size. As to max response, negative = inhibition: series mostly up to about 57 µM. The conditions noted are these: Plk1 PBD binding of FITC phosphopeptide, fluorescence polarization. For orientation: qHTS replaces the single test concentration by a dilution series.
Serine/threonine-protein kinase PLK1 (Homo sapiens), sequence (P53350 whole entry, looked up, the tested form may be a part): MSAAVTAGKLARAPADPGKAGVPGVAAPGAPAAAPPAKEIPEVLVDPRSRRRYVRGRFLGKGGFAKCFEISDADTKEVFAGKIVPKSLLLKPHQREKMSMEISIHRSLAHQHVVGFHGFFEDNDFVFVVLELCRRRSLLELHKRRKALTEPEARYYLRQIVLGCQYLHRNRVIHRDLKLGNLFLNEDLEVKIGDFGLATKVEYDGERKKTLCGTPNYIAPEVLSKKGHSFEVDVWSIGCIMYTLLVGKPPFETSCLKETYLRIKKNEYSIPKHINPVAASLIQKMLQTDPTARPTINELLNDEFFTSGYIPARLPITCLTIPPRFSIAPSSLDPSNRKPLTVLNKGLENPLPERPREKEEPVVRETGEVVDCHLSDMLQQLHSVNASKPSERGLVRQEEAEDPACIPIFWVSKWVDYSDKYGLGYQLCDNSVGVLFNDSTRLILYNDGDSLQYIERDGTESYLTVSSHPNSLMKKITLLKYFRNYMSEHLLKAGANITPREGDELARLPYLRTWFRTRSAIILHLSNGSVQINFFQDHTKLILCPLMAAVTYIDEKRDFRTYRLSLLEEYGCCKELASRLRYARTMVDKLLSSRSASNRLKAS
In the case of `Cc1cccc(NC(=O)C(C)SCc2ccccc2)c1` (stereo not given), the max response, negative = inhibition is -10.4%.
As to `CC1(C(=O)NS(=O)(=O)c2ccc(C#N)cc2)CCN1C(=O)CC1CCCC1` (stereo not given), the max response, negative = inhibition is 1.71%.
For the compound `Cc1ccc(-n2c(C)cc(C(=O)CN3C(=O)C(=O)N(C4CCCC4)C3=O)c2C)cc1`, the Potency is 26.7 µM (active).
In the case of `CCOC(=O)[C@]12CCCC=C1N(CCC1=CCCCC1)C(=O)[C@H](CC(=O)N1CCOCC1)C2`, the max response, negative = inhibition is -15.5%.
For `COc1cccc(-c2cc3nc(NCCOc4ccccc4Cl)n(C)c(=O)c3s2)c1`, the max response, negative = inhibition was -5.38%.
As to `O=C(c1ccc(CS(=O)Cc2ccccc2Cl)o1)N1CCN(c2ccccc2)CC1` (stereo not given), the max response, negative = inhibition was -18.2%.
Turning to `Cc1ccc(-n2c(SCC(=O)N/N=C/C=C/c3ccccc3[N+](=O)[O-])nc3ccccc3c2=O)cc1`, the max response, negative = inhibition was 1.55%.
As for `COc1ccc(Sc2ccc(NC(=O)c3cccc(Cl)c3)cc2C#N)cc1`, the max response, negative = inhibition was 2.16%.
The same measure, in the same setting: for `Cc1cc(O)ccc1-c1cc(C(=O)NCc2cc(C(F)(F)F)cc(C(F)(F)F)c2)[nH]n1` the value was 3.49%.
Consider `CC(=O)c1cccc(-c2cnc3c(NC=O)cc(-c4ccccc4Oc4ccccc4)cn23)c1`, for which the max response, negative = inhibition is -5.21%.
In the case of `O=C(NCCS(=O)(=O)N1CCN(c2ccccc2)CC1)c1ccco1`, the max response, negative = inhibition is -3.4%.
As for `COc1cccc(CNC(=O)CN(C)S(=O)(=O)c2ccc3c(c2)c(=O)n(C)c(=O)n3C)c1`, the max response, negative = inhibition is -6.18%.
With `C=CCOc1ccc(/C=N/NC(=O)C(C)Sc2ccccn2)cc1OCC` (stereo not given), the max response, negative = inhibition is -12.5%.
As to `COc1cccc(N2CCN(c3ccc4nnc(CCC(=O)N5CCN(C)CC5)n4n3)CC2)c1`, the max response, negative = inhibition was -2.01%.
Consider `COc1ccc(C2CC(c3cccs3)=NN2C(=O)CCC(=O)O)cc1OC` (stereo not given), for which the Potency was 23.8 µM (active).
Consider `Cc1ccc(S/C(=N\S(=O)(=O)c2ccc(Cl)cc2)c2ccccc2)cc1`, for which the Potency was 2.67 µM (active).
Regarding `COc1ccc(CCNC(=O)CS(=O)(=O)Cc2nc(-c3ccc(C)cc3)oc2C)cc1OC`, the max response, negative = inhibition was -18.7%.
In the case of `Cc1c(C(=O)NCc2ccc(C#N)cc2)sc(=O)n1Cc1ccc(C(=O)N(C)C)cc1`, the max response, negative = inhibition is -10.6%.
Turning to `COc1ccc(NC(=O)CCCOc2ccc(C(C)=O)cc2)cc1S(=O)(=O)N1CCCCC1`, the max response, negative = inhibition is 2.7%.
In the case of `O=C1CSC(=S)N1c1ccc(Cl)c(Cl)c1`, the Potency was 26.7 µM (active).
On to `CC1(C(=O)Nc2ccc3c(c2)OCCO3)CN(S(C)(=O)=O)CC(=O)N1Cc1cccc(F)c1` (stereo not given), for which the max response, negative = inhibition was -14.7%.
Take `CC(C)(C)S(=O)N1Cc2cc(C(=O)NCCCN3CCOCC3)nc(-c3cccc(-c4cc5ccccc5o4)c3)c2[C@H]1CCO` (stereo not given in full): the max response, negative = inhibition was -5.28%.
`N#Cc1nc(COc2ccc(Cl)cc2)oc1N1CCCC1`: the max response, negative = inhibition was -6.72%.
Turning to `OCCN1CCN(C(=S)c2ccc(-c3ccccc3)cc2)CC1`, the Potency is 4.74 µM (active).
With `O=C(NC(=S)Nc1ccc(NC(=O)c2cccs2)cc1)c1ccc([N+](=O)[O-])cc1`, the max response, negative = inhibition was -4.47%.
